The results in this text go back to PubChem BioAssay AID493168 (National Center for Advancing Translational Sciences (NCATS), 2011).

The structures appear in SMILES notation. Inconclusive results are not listed. Where a call stands in place of a potency, no number is given. Active and inactive are the calls of the source. Calls follow the shape of the dose curve; as a rule, active = well fitted inhibition curve with a large enough effect; inconclusive = small, poorly fitted or top-dose-only effect, or effect the other way; inactive = flat fitted curve, though single readings scatter.
Potency is read from the fitted curve at half-maximal effect.

Ubiquitin carboxyl-terminal hydrolase 2 (Homo sapiens), sequence (O75604 whole entry, looked up): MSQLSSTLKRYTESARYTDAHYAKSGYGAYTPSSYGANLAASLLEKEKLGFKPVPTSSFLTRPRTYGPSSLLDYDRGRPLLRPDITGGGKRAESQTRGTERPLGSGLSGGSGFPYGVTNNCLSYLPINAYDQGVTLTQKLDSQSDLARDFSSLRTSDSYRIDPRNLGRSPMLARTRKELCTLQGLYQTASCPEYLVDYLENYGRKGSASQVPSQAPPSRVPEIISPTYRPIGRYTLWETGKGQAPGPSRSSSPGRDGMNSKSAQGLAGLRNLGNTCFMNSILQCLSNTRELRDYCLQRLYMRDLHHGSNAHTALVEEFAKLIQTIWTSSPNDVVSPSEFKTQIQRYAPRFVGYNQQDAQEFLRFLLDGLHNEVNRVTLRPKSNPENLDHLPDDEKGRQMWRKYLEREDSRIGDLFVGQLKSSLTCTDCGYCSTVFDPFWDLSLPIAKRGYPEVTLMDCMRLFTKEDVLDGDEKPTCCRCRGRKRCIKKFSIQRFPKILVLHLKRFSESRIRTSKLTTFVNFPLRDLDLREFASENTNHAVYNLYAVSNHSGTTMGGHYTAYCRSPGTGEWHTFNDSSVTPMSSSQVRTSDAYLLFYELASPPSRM

The assay has as its target Ubiquitin carboxyl-terminal hydrolase 2 (Homo sapiens) (UniProt O75604). Nature of the assay: Confirmation Assay for Inhibitors of Ubiquitin-specific Protease USP2a Using CHOP2 as the Reporter. Also: nearly all actives have a fitted effect of over 55% in size. Conditions: USP2 core, Ub-CHOP2 coupled reporter fluorescence; series mostly up to 38.3 µM. In a few lines:
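Ub-CHOP2 cleavage coupled to reporter activation was read by fluorescence after 60 min at RT, with 25 nM final Ub-CHOP2 and substrate. Enzyme (10 nM final USP2 core) first sat 30 min with compound; data were normalized to NEM and fitted to concentration-response curves.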
Regarding `O=C(Cc1ccccc1)Nc1cccc(N2CCCC2)c1`, the Potency entry is “inactive”.
In the case of `CCC(C)c1ccc(O)c(N)c1` (stereo not given) it was “inactive”.
For `COc1cccc(NC(=O)Cc2ccccc2)c1`, the Potency entry is “inactive”.
Consider `COCCn1nnnc1CN(CCc1ccccc1)Cc1cc2ccc(C)cc2[nH]c1=O`, for which the Potency result is “inactive”.
Then `C/C(CC(=O)N1CCCC1)=N\NC(=O)c1cc2ccccc2cc1O`, with “inactive”.
As to `Cc1ccc2oc(=O)c3cnn(CC(=O)NCCCOC(C)C)c3c2c1`, the Potency result is “inactive”.
Then `C=CC[C@H](CC(=O)N(CCO)Cc1ccccc1)C(=O)N[C@H](C)COC(=O)[C@@H](CC=C)CC(=O)OC(C)(C)C`, with “inactive”.
Then `CC(C)c1ccc(NC(=O)C(c2ccc3c(c2)OCO3)N2CCCCC2)cc1` (stereo not given), with “inactive”; and `Cc1cccc2c1N(CCCOc1ccc(C(C)(C)C)cc1)C(=O)C2=O`, with “inactive”.
Then `CCCCCCCC/C=C\CCCCCCCC(=O)NCCc1ccc(O)c(O)c1`, with “inactive”; and `COc1cc(/C=C/C(=O)OCC(=O)NC(=O)NCc2ccco2)ccc1OC(F)F`, with “inactive”.
Turning to `CNc1cccccc1=S`, the Potency result is “inactive”.
In the case of `CCc1cc(C(=O)N=Nc2c(O)[nH]c3ccc([N+](=O)[O-])cc23)c2ccccc2n1`, the Potency was 14.7 µM (active).
With `Cc1cc(C)n2cc(CSc3nnnn3-c3ccccc3C)nc2n1`, the Potency result was “inactive”.
Turning to `O=C(/C=C/c1ccc(Cl)c([N+](=O)[O-])c1)Nc1ccc(N2CCCC2)cc1`, the Potency entry is “inactive”.
Then `O=C(Nc1ccc(Nc2ccncc2)cc1)c1ccc(Nc2ccnc3ccc([N+](=O)[O-])cc23)cc1`, with 7.36 µM (active); and `COc1ccc(CCNC(=O)COC(=O)CNS(=O)(=O)c2ccc(SC)c([N+](=O)[O-])c2)cc1`, with “inactive”; and `Cc1ccc2[nH]c3c(c2c1)CN(C(=O)CN1CCSCC1)CC3`, with “inactive”.
With `COC(=O)c1c(N2C(=O)CCC2=O)sc2c1CCCC2`, the Potency entry is “inactive”.
Then `CC(C)n1c(/C=C/[C@H](O)C[C@H](O)CC(=O)O)c(-c2ccc(F)cc2)c2ccccc21`, with “inactive”.
Then `O=C(Nc1ccc(S(=O)(=O)Nc2ncccn2)cc1)c1ccc(S(=O)(=O)N2CCCC2)cc1`, with “inactive”.
Then `O=C(CSc1nnnn1-c1ccc(F)cc1)c1ccc(O)c(O)c1`, with “inactive”; and `Cn1c(=O)[nH]c(=O)c2c1nc(NCc1ccccc1)n2CCCc1ccccc1`, with “inactive”; and `COc1ccc(OCC(=O)NCCNC(=O)c2cccnc2)cc1`, with “inactive”.
With `CN(c1ccccc1)S(=O)(=O)c1ccc(Cl)c(C(=O)NCCc2c[nH]c3ccccc23)c1`, the Potency entry was “inactive”.
In the case of `COc1ccc(OC)c(NC(=O)CSc2nc(O)cc(=O)n2CC(C)C)c1` it was “inactive”; in that of `CC(C)C(C(=O)O)N1C(=O)/C(=C/C=C/c2ccco2)SC1=S` (stereo not given), 6.56 µM (active); in that of `O=C(NNC(=O)c1cc2ccccc2cc1O)Nc1ccccc1F`, “inactive”.
In the case of `Cc1cc(N2CCC(C(=O)NC3CC3)CC2)nc(-c2ccccc2)n1` it was “inactive”; in that of `O=C(CSc1nc(N2CCCCC2)nc(N2CCCCC2)n1)N1CCN(c2ccccc2)CC1`, “inactive”.
In the case of `Cc1n[nH]c(C)c1S(=O)(=O)N1CCCC(C(=O)NC2CCCc3ccccc32)C1` (stereo not given) it was “inactive”; in that of `CC(OC(=O)CN(C)S(=O)(=O)c1ccc(Cl)cc1)C(=O)Nc1ccc(N2CCOCC2)cc1` (stereo not given), “inactive”; in that of `Nc1ccc2nc(-c3cccc(-c4nc5ccc(N)cc5[nH]4)c3)[nH]c2c1`, “inactive”.
Regarding `Cc1ccc(C(=O)O/N=C/c2c(C(F)(F)F)nn(C)c2Sc2ccc(Cl)cc2)cc1`, the Potency entry is “inactive”.
Then `COc1ccc(CCN2C(=O)/C(=C\c3ccco3)SC2=S)cc1OC`, with “inactive”; and `COc1cc(/C=C(/C(=O)c2cccs2)c2nc3ccccc3[nH]2)ccc1O`, with “inactive”.
As to `Cc1cc(C)n(C(=O)c2cccc(S(=O)(=O)N3CCCC3)c2)n1`, the Potency result is “inactive”.
Then `C[C@H](CO)N1C[C@H](C)[C@@H](CN(C)S(=O)(=O)c2cn(C)cn2)Oc2ccc(NC(=O)Cn3cnnn3)cc2C1=O`, with “inactive”; and `Nc1nc(NCCO)nc(NCC2CCCO2)c1[N+](=O)[O-]` (stereo not given), with “inactive”; and `C=CC[C@H](CC(=O)OC(C)(C)C)C(=O)OC[C@@H]1CCCN1C(=O)[C@H](CC=C)CC(=O)N[C@H](CO)Cc1ccccc1`, with “inactive”.
